# About 1,700 (0.57%) of roughly 300,000 compounds were called active. Roughly 2% stayed inconclusive and do not appear here. Many of the other results were omitted from the sample, so actives are more common in it than they were. Values without a mark were called inactive.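 Rule for the calls: active = growth inhibition above about 58% in most replicates (limit read from the data, passing the limit was not always enough); inconclusive = exactly half the replicates above a set limit; inactive = most replicates below a set limit.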
# Assay: C. albicans growth inhibition with fluconazole, primary screen, CaCi-2 strain, Alamar Blue fluorescence (AID 1979);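 note: all wells also contain fluconazole at 8 µg/ml as a sub-toxic cotreatment; 0% = median of DMSO wells and 100% = median of geldanamycin control wells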
# Details: C. albicans CaCi-2 (fluconazole-resistant clinical isolate) + fluconazole, 48 h, active compounds read high, concentration not given here
row,SMILES,growth inhibition
1,CCOC(=O)C1=C(c2ccccc2)NC(=O)NC1c1cc(OCC)c(O)c([N+](=O)[O-])c1 (stereo not given),38%
2,COc1ccc(C(=O)NC(=S)NNC(=O)CCc2ccccc2)cc1,114% (active)
3,O=C(Nc1nc(-c2ccco2)c(-c2ccco2)s1)c1ccco1,-0.652%
4,COc1ccccc1N1CCN(C(=O)c2cc(=O)c3cc(C)cc(C)c3o2)CC1,4.61%
5,CCc1ccc(S(=O)(=O)N/N=C\c2ccc([N+](=O)[O-])o2)cc1,13.3%
6,CCOC(=O)N1CCN(C(=O)c2ccc(S(=O)(=O)Nc3cccc(C(F)(F)F)c3)cc2)CC1,-2.84%
7,CC(=O)N1CCN(C(=O)c2cc(-c3ccc(Cl)s3)nc3ccccc23)CC1,11.4%
8,Cc1cccnc1NC(=O)c1cccc(S(=O)(=O)N2CCN(c3ccc(F)cc3)CC2)c1,-15.4%
9,Cc1onc(NC(=O)c2ccc([N+](=O)[O-])o2)c1Br,-0.786%
10,NC(=O)COc1ccc2c3c(c(=O)oc2c1)CCCCC3,122% (active)
11,Oc1ccc(/C=N/Nc2ccc(C(F)(F)F)cn2)cc1O,-7.01%
12,CC(C)C(=O)Nc1cccc(NC(=S)NC(=O)C(c2ccccc2)c2ccccc2)c1,50.4%
13,COc1ccc(C(=O)NCCCN2CCOCC2)cc1Br,-0.331%
14,O=C(NCc1ccccc1)C1=C[C@@H](c2ccccc2)C[C@@H](OCCCCO)O1,-5.03%
15,Cc1ccc(C)c(N2CCN(C(=O)Cn3ncn4cccc4c3=O)CC2)c1,-9.35%
16,Cc1ccc(NNC(=O)c2cccs2)cc1Cl,94.7% (active)
17,CC(=O)Nc1ccc(NC(=O)COc2ncnc3ccccc23)cc1,-12.4%
18,O=C(c1cn2ccccc2n1)N1CCc2c([nH]c3ccccc23)C1c1ccccn1 (stereo not given),-2.25%
19,Oc1ccccc1CN1CCN(C(c2ccccc2)c2ccccc2)CC1,-4.19%
20,CCC(C)N(C(=O)COC(=O)c1nc(Cl)ccc1Cl)C1CCS(=O)(=O)C1 (stereo not given),-0.955%
21,Oc1ccc(Br)cc1/C=N/Nc1ccccn1,106% (active)
22,O=C(N/N=C/c1ccc(O)cc1)/C(=C/c1ccc([N+](=O)[O-])cc1)NC(=O)c1ccccc1,1.1%
23,Cc1cccc(NC(=O)COC(=O)CCc2ccccc2)c1C,0.193%

row,SMILES,growth inhibition
1,COc1cnn(-c2ccc([N+](=O)[O-])cc2)c(=O)c1Cl,-11.1%
2,Cc1ccc(-c2nnn(CC(=O)N(Cc3ccco3)C(C(=O)NC(C)(C)C)c3ccncc3)n2)o1 (stereo not given),115% (active)
3,CCOc1ccc(NC(=O)NNC(=O)c2ccc(Cl)cc2Cl)cc1,0.808%
4,CC1CCCCN1S(=O)(=O)c1ccc(C(=O)Nc2nnc(-c3cccs3)o2)cc1 (stereo not given),95.4% (active)
5,Cc1nnc(N/N=C/c2cccs2)[nH]c1=O,-0.996%
6,COc1cc(C(=O)OCC(=O)N(CC(C)C)C2CCS(=O)(=O)C2)ccc1OCC(C)C (stereo not given),5.68%
7,COC(=O)c1cc(-c2cccs2)nc2ccccc12,-7.15%
8,Cc1ccn2c(=O)c(NC(=O)c3cccc4ccccc34)c(C)nc2c1,1.1%
9,Cc1ccc(NC(=O)c2sc3nc(N)c(C#N)cc3c2N)cc1,88.6% (active)
10,Cc1cc(Nc2ccc(C(=O)N3CCCCC3)cc2)c2cccc(C)c2n1,2.84%
11,CC[n+]1cc(C)ccc1/C=C/c1ccc(N(C)C)cc1,79.2% (active)
12,CS(=O)(=O)c1ccc(Cl)c(NC(=O)COC(=O)c2cccc(S(=O)(=O)N3CCCC3)c2)c1,-1.03%
13,CC1CCCN(S(=O)(=O)c2ccc(C(=O)Nc3nnc(-c4ccncc4)o3)cc2)C1 (stereo not given),18.1%
14,Cc1cccc(C(=O)N2CCc3c([nH]c4ccccc34)C2CC(C)C)n1 (stereo not given),12.9%
15,COc1ccc(N/N=C2/CCCCC2=O)cc1,-21.7%
16,COc1ccc2oc(C(=O)OCC(=O)N(CC(C)C)c3c(N)n(Cc4ccccc4)c(=O)[nH]c3=O)c(C)c2c1,5.5%
17,Oc1ccc(CN2CCN(c3ncccn3)CC2)cc1,-5.62%
18,COc1cccc(NC(=O)CN(C)C(=O)CSC(=S)N2CCCC2)c1,-3.71%
19,Cc1c(CCOC(=O)CC23CC4CC(CC(C)(C4)C2)C3)sc[n+]1Cc1ccc([N+](=O)[O-])cc1,93% (active)
20,N#Cc1cccc(OC(=O)c2ccc3c(=O)n4c(nc3c2)CCC4)c1,6.7%
21,CCOC(=O)C1=C(c2ccccc2)NC(=O)NC1c1cc(OC)c(OC)cc1OC (stereo not given),111% (active)
22,O=C(CN(C(=O)c1csnn1)c1cccc(Cl)c1)NC1CCCC1,9.33%
23,CSc1ccccc1NC(=O)C(C)N1C(=O)c2ccccc2S1(=O)=O (stereo not given),2.61%

row,SMILES,growth inhibition
1,CC1=NNC(=O)C1Cc1c(Cl)cccc1Cl (stereo not given),-0.631%
2,Cc1nc2ccccc2nc1N/N=C/c1ccc(O)cc1O,10.5%
3,CCCCN(C(=O)CSCC(=O)Nc1ccc(OC)cc1)c1c(N)n(CCC)c(=O)[nH]c1=O,-2.57%
4,CC1CCCCN1S(=O)(=O)CCNC(=O)c1ccccc1 (stereo not given),0.685%
5,COc1ccc(C(=O)OCC(=O)Nc2ccc3[nH]c(=O)[nH]c3c2)c(OC)c1OC,-6.2%
6,Oc1ccc2ccccc2c1N=Nc1nccs1,0.433%
7,CC12CCC(C(=O)N(NC(=O)c3ccccc3O)C1=O)C2(C)C (stereo not given),107% (active)
8,COCCOC(=O)C1=C(C)NC(=O)NC1c1cc2c(cc1Br)OCO2 (stereo not given),-1.28%
9,O=C(N/N=C/c1ccc(O)c2ccccc12)c1cccnc1,11.5%
10,CCc1ccccc1NC(=O)c1cc(-c2ccc3c(c2)OCO3)on1,-0.103%
11,Nc1cc(N)nc(SCc2cccc(F)c2)n1,93.5% (active)
12,Cc1ccc(SCc2c(C(=O)N/N=C/c3cccnc3)nnn2-c2nonc2N)cc1,19.8%
13,CC1CN(C(=O)COC(=O)c2cccc(NS(=O)(=O)c3ccccc3)c2)CC(C)O1 (stereo not given),5.4%
14,CCc1nnc(NC(=O)CSc2nc(SC)ns2)s1,81.2% (active)
15,O=c1c(-c2cccc(Cl)c2)c[nH]n1-c1ccccc1,0.955%
16,COc1ccc(/C=N/NC(=O)c2cc(-c3cccc(C)c3)nc3ccccc23)cc1O,34.6%
17,COC(=O)N/N=C/c1c[n+]([O-])c2ccccc2[n+]1[O-],12.4%
18,NNC(=O)C1CCCn2c1nc1sc3c(c1c2=O)CCCC3 (stereo not given),2.28%
19,Cc1cccc(N(Cc2ccccc2)C(=O)c2cc(S(=O)(=O)N3CCOCC3)ccc2F)c1,-1.4%
20,Cc1ccc(SCC(=O)Nc2nncs2)cc1,-2.98%
21,CCN1C(=O)[C@H]2[C@@H](c3ccc(-c4ccc(OC)cc4)cc3)N[C@@](Cc3ccccc3)(C(=O)OC)[C@H]2C1=O,3.17%
22,C/C(=N\NC(=O)CC(C)C)c1c(C(F)(F)F)[nH]n(-c2nc3ccccc3s2)c1=O,8.15%
23,Cc1ccc(N=C2SCCCN2C(=O)c2cccc(N3C(=O)CCC3=O)c2)cc1Cl,-7.25%

row,SMILES,growth inhibition
1,Cc1ccc(Nc2nc(CSc3nnc(-c4ccncc4)n3-c3ccccc3C)cs2)cc1,113% (active)
2,Oc1c(CN2CCN(c3ccc(F)cc3)CC2)cc(Cl)c2cccnc12,112% (active)
3,CCOc1cc(/C=N/NC(=O)c2cccc(S(=O)(=O)N3CCOCC3)c2)ccc1OCC(=O)N(C)C,3.22%
4,CC1CC2=C(CC1/C=N/NC(N)=S)C(C)(C)CCC2 (stereo not given),26.2%
5,COc1cc(C2NC(=O)NC(c3ccccc3)=C2C(C)=O)c(Br)cc1OCC(N)=O (stereo not given),6.65%
6,C[C@@H]1C[C@@H]2O[C@H]2/C=C\C=C\C(=O)Cc2c(Cl)c(O)cc(O)c2C(=O)O1,84.1% (active)
7,Cc1nc(-c2ccc(Cl)cc2)sc1C1(C)CC(c2ccc(Br)cc2)=NO1 (stereo not given),1.65%
8,O=C(NNC(=S)NCc1ccco1)C(c1ccccc1)c1ccccc1,15.6%
9,CN(C)c1nc(NN)nc(Nc2ccc(F)cc2)n1,3.13%
10,Cc1ccc(S(=O)(=O)N2CCC(C(=O)OCC(=O)N(C)c3ccccc3)CC2)cc1C,5.01%
11,O=C(CC(c1ccccc1)c1cc(Cl)ccc1O)NCCN1CCOCC1 (stereo not given),-8.66%
12,COc1ccccc1C(=O)NC(=O)COC(=O)c1ccco1,8.59%
13,O=C(NCC(=O)N(CC1CCCO1)C(C(=O)NC1CCCCC1)c1ccccc1)c1ccco1 (stereo not given),103% (active)
14,Cc1c(Cl)c([N+](=O)[O-])nn1Cc1ccc(C(=O)N/N=C\c2cc(Cl)ccc2O)o1,112% (active)
15,COc1ccc(-c2cc(=O)oc3cc(OC(C)C(=O)NCC4CCC(C(=O)O)CC4)ccc23)cc1 (stereo not given),-4.33%
16,Cc1cccc(NS(=O)(=O)c2ccc(C(=O)NCC(C)(C)N3CCOCC3)cc2)c1C,-3.65%
17,OC(CNCC1CCCO1)Cn1c2ccc(Br)cc2c2cc(Br)ccc21 (stereo not given),101% (active)
18,Cc1nnc(N/N=C/c2ccccn2)[nH]c1=O,102% (active)
19,O=C(CSC1=NS(=O)(=O)c2cc(F)ccc2N1)Nc1ccccc1F,5.53%
20,Cc1sc2ncnc(N3CCC(C(=O)NNC(=O)c4ccc(F)cc4)CC3)c2c1C,11%
21,Cc1c(CCOC(=O)c2cc([N+](=O)[O-])ccc2Cl)sc[n+]1CCCCS(=O)(=O)[O-],-13.2%

# — PubChem BioAssay AID1979 (Broad Institute, 2009)
